The source of these data is PubChem BioAssay (NCI).

Structures are written as SMILES. The panel holds about 83,000 compounds, 20% with a hit somewhere; the sample as a whole holds those more often.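 How to read the values: 0–100, growth inhibition (40 = 60% inhibited); 0, no net growth; -100 to 0, cell death (-40 = 40% of starting cells died; -100 = all dead).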 A number with no mark means an inactive call. The source made the active and inactive calls. Rule for the calls: active = growth percent below 10; inactive = the rest.

Holding throughout (experiment): NCI-60 one-dose screen, 48 h (100 = growth as untreated, 0 = no growth, -100 = all killed)
Conditions in all cases: 10 µM unless noted

The test system of test [1] is SK-MEL-2 melanoma.
The subject of test [2] is EKVX NSCLC.
The subject of test [3] is SN12C renal.
Test [4] deals with UO-31 renal.
In test [5] the test system is CAKI-1 renal.
The subject of test [6] is A498 renal.
Test [7] concerns CCRF-CEM leukemia.
Test [8] deals with SR leukemia.
For test [9], the system named is RPMI-8226 leukemia.
The test system of test [10] is OVCAR-8 ovarian.
The test system of test [11] is OVCAR-4 ovarian.
For test [12], the system named is SK-OV-3 ovarian.
In test [13] the test system is IGROV1 ovarian.
Test [14] deals with OVCAR-3 ovarian.
In test [15] the test system is HS 578T breast.
For test [16], the system named is NCI/ADR-RES ovarian.
Test [17] concerns ACHN renal.
Test [18] concerns MOLT-4 leukemia.
Test [19] deals with OVCAR-5 ovarian.

On to `Cc1ccc(Cl)c(NS(=O)(=O)c2ccc(-c3cnc(C4CC4)o3)cc2)c1`, for which the growth is 56.9% in test [1]; 31.4% in test [2]; 60.7% in [3]; 44.3% in [4]; 36.6% in test [5]; -5.72% (active) in [6]. In addition, the growth is 14.1% in test [7]; 15.7% in test [8]; 18.8% in [9]; 28.1% in test [10]; 48.3% in test [11]; 44.5% in [12]. Further, the growth is 27% in test [13], -1.26% (active) in test [14], 13.5% in test [15] and 19.5% in test [16].

`CN(Cc1cnc2nc(N)nc(N)c2n1)c1ccc(C(=O)N[C@@H](CCc2nn[nH]n2)c2nn[nH]n2)cc1`: the growth was 75.3% in test [1]; 85.7% in [2]; 36% in [3]; 43.1% in test [4]; 33.6% in [17]; 29.3% in test [5]. Moreover, the growth in test [6] was 97.2%; in [18] it was 28.2%; in [8], 29.2%; in [9], 44.1%; in [10], 32.8%; in test [19] it was 56.1%. Besides, the growth is 91% in test [11]; 82.8% in test [12]; 45.6% in test [13]; 53% in test [14]; 76.2% in test [15]; 40.4% in test [16].

Turning to `CCOC(=O)c1csc(NC(=O)COc2cccc(/C=C3\Oc4cc(OC)ccc4C3=O)c2)n1`, the growth is 83.5% in test [1]; 98.6% in test [2]; 109% in test [3]; -38.8% (active) in test [4]; 95.5% in [17]; 92.3% in [5]. For the same compound, the growth in test [6] is 108%; in [7] it was 62.3%; in [18], 65.1%; in [9], 64.4%; in test [10] it was 74.2%; in test [19] it was 130%. In addition, the growth was 90% in test [11]; 101% in test [12]; 78.4% in test [14]; 91.3% in test [15]; 79.4% in test [16].

`CCN(CC)S(=O)(=O)c1cccc(-c2ccc3c(NC(=O)C4CC4)n[nH]c3c2)c1`: the growth in test [1] is -16.9% [6.25 µM] (active); in test [2], 27.5% [6.25 µM]; in test [3] it was 38.8% [6.25 µM]; in test [4] it was 36% [6.25 µM]; in test [17], 27.2% [6.25 µM]; in [5] it was 37.7% [6.25 µM]. In addition, the growth in [6] was 9.92% [6.25 µM] (active); in [7], 17.6% [6.25 µM]; in test [18] it was 10.4% [6.25 µM]; in test [9] it was 11% [6.25 µM]; in test [10], 14.7% [6.25 µM]; in test [19], 51.6% [6.25 µM]. The growth in test [11] is 18.7% [6.25 µM]; in test [12], 28.6% [6.25 µM]; in test [13] it was 34.7% [6.25 µM]; in test [14], 17.3% [6.25 µM]; in test [16], 79.7% [6.25 µM].

On to `O=C1Nc2ccccc2/C1=C/c1cn(C(=O)c2ccc(Cl)cc2)c2ccccc12`, for which the growth was 120% in [1]; 59% in test [2]; 95.4% in test [3]; 74.7% in [4]; 103% in test [17]; 59.1% in [5]. The growth in test [6] is 116%; in test [7] it was 104%; in test [18] it was 109%; in test [9], 74.5%; in test [10], 95.1%; in test [19], 110%. The growth in [11] was 78.3%; in test [12] it was 104%; in test [13], 72.7%; in [14] it was 98.7%; in test [15] it was 106%; in [16], 104%.

For `O=C1/C(=C/c2ccc(F)cc2)C=C(c2ccccc2)N1CCc1ccccc1`, the growth was 55.5% in test [1]; 56.9% in [2]; 58.3% in [3]; 51% in test [4]; 38.6% in [17]; 76% in test [5]. Further, the growth in test [6] was 81.3%; in [7], 95%; in test [8], 46.5%; in test [9] it was 89.3%; in test [10], 45.6%; in [19], 78.7%. Moreover, the growth is 39.3% in [11]; 29.1% in [12]; 62.3% in test [13]; 53.1% in test [14]; 42.1% in [15]; 58.2% in [16].

In the case of `O=C1Nc2ccc(F)cc2C12Nc1cc(Cl)ccc1S2` (centres undefined), the growth in [1] was 157%; in test [2], 89.2%; in [3], 97.9%; in test [4], 80.4%; in test [17] it was 99.8%; in [5] it was 55.2%. For the same compound, the growth was 89.2% in [6]; 76.4% in test [7]; 74.5% in [18]; 32.9% in test [9]; 96.9% in test [10]; 121% in test [19]. The growth is 77.9% in [11]; 83.8% in test [12]; 82.8% in test [14]; 94.4% in test [15]; 93.4% in [16].

Regarding `COc1cccc(-c2nn(-c3ccccc3)cc2-c2ccnc(NCCCNC(=O)c3cccc(C(F)(F)F)c3)c2)c1`, the growth was 33.4% in [1]; 48.9% in test [2]; 45.5% in test [3]; 10.9% in [4]; 31.7% in [17]; 51.4% in test [5]. Besides, the growth in [6] was 43.6%; in test [7], 21.5%; in [8] it was -29% (active); in [9], 9.33% (active); in test [10] it was 22.4%; in test [19], 71.6%. For the same compound, the growth in test [11] was 31.3%; in [12], 28.3%; in test [13] it was 58.8%; in test [14] it was 41.4%; in test [15], 33.7%; in test [16] it was 22.6%.
